Measurements published in ChEMBL document CHEMBL2218924, “A broad activity screen in support of a chemogenomic map for kinase signalling research and drug discovery” (Biochem J, 2013).

How the values were obtained:
[1] = target: Ribosomal protein S6 kinase alpha-1 (Homo sapiens) (UniProt Q15418); details: at 1 µM
[2] = target: Ribosomal protein S6 kinase alpha-1 (Homo sapiens) (UniProt Q15418); details: at 10 µM
[3] = target: Ribosomal protein S6 kinase alpha-3 (Homo sapiens) (UniProt P51812); details: at 1 µM
[4] = target: Ribosomal protein S6 kinase alpha-3 (Homo sapiens) (UniProt P51812); details: at 10 µM
[5] = target: Ribosomal protein S6 kinase alpha-2 (Homo sapiens) (UniProt Q15349); details: at 1 µM
[6] = target: Ribosomal protein S6 kinase alpha-2 (Homo sapiens) (UniProt Q15349); details: at 10 µM
[7] = target: Ribosomal protein S6 kinase alpha-6 (Homo sapiens) (UniProt Q9UK32); details: at 1 µM
[8] = target: Ribosomal protein S6 kinase alpha-6 (Homo sapiens) (UniProt Q9UK32); details: at 10 µM
[9] = target: Mitogen-activated protein kinase 14 (Homo sapiens) (UniProt Q16539); details: at 1 µM
[10] = target: Mitogen-activated protein kinase 14 (Homo sapiens) (UniProt Q16539); details: at 10 µM

Chain of Ribosomal protein S6 kinase alpha-6 (Homo sapiens) (Q9UK32 whole entry): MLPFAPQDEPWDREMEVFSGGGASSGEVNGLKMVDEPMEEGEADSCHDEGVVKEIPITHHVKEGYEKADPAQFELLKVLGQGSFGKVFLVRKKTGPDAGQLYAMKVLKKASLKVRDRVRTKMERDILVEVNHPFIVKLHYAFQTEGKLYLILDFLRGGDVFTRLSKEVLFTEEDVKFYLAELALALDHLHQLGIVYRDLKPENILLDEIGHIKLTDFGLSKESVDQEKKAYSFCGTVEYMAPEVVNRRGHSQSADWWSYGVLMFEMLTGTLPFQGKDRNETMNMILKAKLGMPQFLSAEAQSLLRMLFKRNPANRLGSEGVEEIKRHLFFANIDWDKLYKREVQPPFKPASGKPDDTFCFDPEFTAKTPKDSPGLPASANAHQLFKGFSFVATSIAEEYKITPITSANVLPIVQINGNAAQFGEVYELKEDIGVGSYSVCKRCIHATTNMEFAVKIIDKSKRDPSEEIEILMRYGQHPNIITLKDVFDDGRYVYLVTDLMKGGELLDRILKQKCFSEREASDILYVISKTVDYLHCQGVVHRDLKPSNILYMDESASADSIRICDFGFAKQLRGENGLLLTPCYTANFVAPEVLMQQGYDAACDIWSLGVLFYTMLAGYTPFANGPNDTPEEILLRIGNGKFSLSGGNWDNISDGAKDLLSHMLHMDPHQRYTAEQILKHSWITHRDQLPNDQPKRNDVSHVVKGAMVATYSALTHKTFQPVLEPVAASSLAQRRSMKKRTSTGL
Chain of Ribosomal protein S6 kinase alpha-2 (Homo sapiens) (Q15349 whole entry): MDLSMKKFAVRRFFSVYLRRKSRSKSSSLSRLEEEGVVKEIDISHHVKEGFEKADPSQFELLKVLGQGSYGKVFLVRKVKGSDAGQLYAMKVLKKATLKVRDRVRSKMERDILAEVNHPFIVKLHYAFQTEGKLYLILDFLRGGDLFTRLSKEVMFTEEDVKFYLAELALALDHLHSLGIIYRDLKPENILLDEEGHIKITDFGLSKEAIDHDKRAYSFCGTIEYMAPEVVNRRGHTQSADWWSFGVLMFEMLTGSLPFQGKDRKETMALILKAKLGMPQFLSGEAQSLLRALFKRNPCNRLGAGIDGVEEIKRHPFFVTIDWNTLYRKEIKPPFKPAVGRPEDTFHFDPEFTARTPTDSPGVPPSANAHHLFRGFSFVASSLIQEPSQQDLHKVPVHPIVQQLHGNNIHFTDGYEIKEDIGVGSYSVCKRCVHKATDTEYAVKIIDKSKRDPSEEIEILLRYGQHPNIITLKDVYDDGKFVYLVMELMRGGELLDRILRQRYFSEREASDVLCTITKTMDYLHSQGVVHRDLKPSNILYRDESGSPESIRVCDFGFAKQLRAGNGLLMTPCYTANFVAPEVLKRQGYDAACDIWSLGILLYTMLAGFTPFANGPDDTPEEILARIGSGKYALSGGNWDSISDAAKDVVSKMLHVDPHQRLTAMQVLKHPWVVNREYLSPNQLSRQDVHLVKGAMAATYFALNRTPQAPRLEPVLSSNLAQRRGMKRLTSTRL
Chain of Ribosomal protein S6 kinase alpha-3 (Homo sapiens) (P51812 whole entry): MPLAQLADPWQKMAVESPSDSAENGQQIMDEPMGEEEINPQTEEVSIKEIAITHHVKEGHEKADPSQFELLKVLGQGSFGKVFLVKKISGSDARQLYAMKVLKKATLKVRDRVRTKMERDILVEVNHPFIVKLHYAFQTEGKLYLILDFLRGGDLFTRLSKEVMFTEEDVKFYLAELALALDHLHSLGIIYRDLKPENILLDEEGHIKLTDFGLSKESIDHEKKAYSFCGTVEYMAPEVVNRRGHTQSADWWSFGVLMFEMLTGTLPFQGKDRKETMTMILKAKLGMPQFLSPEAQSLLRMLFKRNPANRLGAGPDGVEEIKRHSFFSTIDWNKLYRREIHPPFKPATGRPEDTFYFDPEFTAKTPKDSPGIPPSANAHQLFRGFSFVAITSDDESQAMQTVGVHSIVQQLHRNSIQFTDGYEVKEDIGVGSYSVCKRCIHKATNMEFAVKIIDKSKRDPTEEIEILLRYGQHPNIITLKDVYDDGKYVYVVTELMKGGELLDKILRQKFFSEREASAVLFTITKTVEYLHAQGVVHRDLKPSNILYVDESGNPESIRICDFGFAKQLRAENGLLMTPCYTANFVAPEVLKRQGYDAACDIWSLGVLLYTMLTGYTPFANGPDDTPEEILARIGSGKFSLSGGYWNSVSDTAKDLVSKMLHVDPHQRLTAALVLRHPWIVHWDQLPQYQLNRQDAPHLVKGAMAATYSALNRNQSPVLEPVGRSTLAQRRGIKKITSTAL
Chain of Mitogen-activated protein kinase 14 (Homo sapiens) (Q16539 whole entry): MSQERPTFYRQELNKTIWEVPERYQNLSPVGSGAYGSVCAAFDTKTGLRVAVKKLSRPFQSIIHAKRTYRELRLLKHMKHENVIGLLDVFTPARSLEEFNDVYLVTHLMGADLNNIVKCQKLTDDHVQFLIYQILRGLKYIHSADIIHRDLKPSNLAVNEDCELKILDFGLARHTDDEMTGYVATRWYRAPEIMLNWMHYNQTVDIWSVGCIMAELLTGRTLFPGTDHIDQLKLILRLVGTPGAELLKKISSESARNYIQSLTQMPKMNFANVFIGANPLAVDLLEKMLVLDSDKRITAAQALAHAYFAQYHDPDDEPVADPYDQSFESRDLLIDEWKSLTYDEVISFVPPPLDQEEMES
Chain of Ribosomal protein S6 kinase alpha-1 (Homo sapiens) (Q15418 whole entry): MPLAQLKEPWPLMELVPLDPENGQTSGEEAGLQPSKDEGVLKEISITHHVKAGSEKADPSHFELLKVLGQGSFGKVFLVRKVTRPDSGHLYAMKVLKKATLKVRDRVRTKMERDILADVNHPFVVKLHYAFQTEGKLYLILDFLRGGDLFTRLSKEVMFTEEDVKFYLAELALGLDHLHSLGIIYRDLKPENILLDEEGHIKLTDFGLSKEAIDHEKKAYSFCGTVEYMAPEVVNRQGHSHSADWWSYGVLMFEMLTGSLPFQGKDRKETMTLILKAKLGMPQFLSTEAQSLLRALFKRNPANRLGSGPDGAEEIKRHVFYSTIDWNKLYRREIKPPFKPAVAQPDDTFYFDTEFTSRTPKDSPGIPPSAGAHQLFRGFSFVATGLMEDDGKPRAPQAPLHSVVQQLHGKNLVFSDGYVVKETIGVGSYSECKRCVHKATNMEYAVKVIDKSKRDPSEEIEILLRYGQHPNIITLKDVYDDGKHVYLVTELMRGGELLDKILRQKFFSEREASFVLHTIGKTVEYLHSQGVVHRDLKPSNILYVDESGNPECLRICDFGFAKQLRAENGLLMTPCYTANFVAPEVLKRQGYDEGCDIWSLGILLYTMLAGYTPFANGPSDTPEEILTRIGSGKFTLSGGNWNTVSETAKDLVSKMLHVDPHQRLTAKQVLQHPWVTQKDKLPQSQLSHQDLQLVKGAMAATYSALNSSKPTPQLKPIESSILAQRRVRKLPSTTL

Question: For `O=C(O)c1ccc2c3c1cccc3c(=O)n1c3ccccc3nc21`, which residual activity [1] is on record?
Answer: 103%

Question: And the residual activity [2]?
Answer: 79%

Question: And the residual activity [3]?
Answer: 51%

Question: And the residual activity [4]?
Answer: 37%

Question: What about the residual activity [5] of the same compound?
Answer: 90%

Question: What about the residual activity [6] of the same compound?
Answer: 55%

Question: What about the residual activity [7] of the same compound?
Answer: 81%

Question: And the residual activity [8]?
Answer: 73%

Question: And the residual activity [9]?
Answer: 95%

Question: What about the residual activity [10] of the same compound?
Answer: 94%

Question: What does the source list for `CO[C@H]1[C@@H](OC)C[C@H](C)[C@@H](OC)C2=CC(=O)C=C(NC(=O)/C(C)=C/C=C/[C@H](OC)[C@@H](OC(N)=O)/C(C)=C/[C@@H]1C)C2=O`?
Answer: residual activity [1]: 115%; residual activity [2]: 84%; residual activity [3]: 50%; residual activity [4]: 36%; residual activity [5]: 93%; residual activity [6]: 104%; residual activity [7]: 113%; residual activity [8]: 91%

Question: With `N#CCCc1ccc2c(c1)-c1[nH]c3ccc([N+](=O)[O-])cc3c1CC(=O)N2` as the compound, how does the residual activity [1] read?
Answer: 45%

Question: And the residual activity [2]?
Answer: 24%

Question: What about the residual activity [3] of the same compound?
Answer: 9%

Question: What about the residual activity [4] of the same compound?
Answer: 3%

Question: What about the residual activity [5] of the same compound?
Answer: 8%

Question: What about the residual activity [6] of the same compound?
Answer: 1%

Question: What about the residual activity [7] of the same compound?
Answer: 16%

Question: And the residual activity [8]?
Answer: 5%

Question: What does the source list for `O=C1NC(=O)/C(=C\c2ccc3nccnc3c2)S1`?
Answer: residual activity [1]: 112%; residual activity [2]: 83%; residual activity [3]: 61%; residual activity [4]: 35%; residual activity [5]: 114%; residual activity [6]: 78%; residual activity [7]: 101%; residual activity [8]: 99%; residual activity [9]: 82%; residual activity [10]: 91%

Question: What does the source list for `Cc1nc(-c2ccccc2)c(-c2ccncc2)o1`?
Answer: residual activity [1]: 88%; residual activity [2]: 97%; residual activity [3]: 60%; residual activity [4]: 64%; residual activity [5]: 100%; residual activity [6]: 92%; residual activity [7]: 81%; residual activity [8]: 117%; residual activity [9]: 57%; residual activity [10]: 14%

Question: Which results are given for `CC[n+]1c(/C=C/N(C)c2ccccc2)n(-c2ccccc2)c2ccc(-c3nc4ccccc4s3)cc21`?
Answer: residual activity [1]: 114%; residual activity [2]: 84%; residual activity [3]: 94%; residual activity [4]: 64%; residual activity [5]: 117%; residual activity [6]: 97%; residual activity [7]: 102%; residual activity [8]: 87%; residual activity [9]: 111%; residual activity [10]: 73%

Question: With `COc1ccc(CNc2nc(N(CCO)CCO)nc3c2ncn3C(C)C)cc1` as the compound, how does the residual activity [1] read?
Answer: 90%

Question: What about the residual activity [2] of the same compound?
Answer: 59%

Question: What about the residual activity [3] of the same compound?
Answer: 31%

Question: What about the residual activity [4] of the same compound?
Answer: 22%

Question: And the residual activity [5]?
Answer: 11%

Question: And the residual activity [6]?
Answer: 5%

Question: What about the residual activity [7] of the same compound?
Answer: 84%

Question: What about the residual activity [8] of the same compound?
Answer: 56%

Question: And the residual activity [9]?
Answer: 96%

Question: And the residual activity [10]?
Answer: 89%

Question: How did the residual activity [1] turn out when `O=C1NC(=O)/C(=C/c2ccc3c(c2)OC(F)(F)O3)S1` was run?
Answer: 125%

Question: What about the residual activity [2] of the same compound?
Answer: 65%

Question: What about the residual activity [3] of the same compound?
Answer: 56%

Question: What about the residual activity [4] of the same compound?
Answer: 35%

Question: What about the residual activity [5] of the same compound?
Answer: 117%

Question: And the residual activity [6]?
Answer: 99%

Question: What about the residual activity [7] of the same compound?
Answer: 125%

Question: What about the residual activity [8] of the same compound?
Answer: 103%

Question: And the residual activity [9]?
Answer: 99%

Question: What about the residual activity [10] of the same compound?
Answer: 109%

Question: `O=C1NC(=O)c2cc(Nc3ccc(F)cc3)c(Nc3ccc(F)cc3)cc21` was tested. Which residual activity [1] did it give?
Answer: 87%

Question: And the residual activity [2]?
Answer: 91%

Question: And the residual activity [3]?
Answer: 123%

Question: And the residual activity [4]?
Answer: 77%

Question: What about the residual activity [5] of the same compound?
Answer: 103%

Question: What about the residual activity [6] of the same compound?
Answer: 78%

Question: What about the residual activity [7] of the same compound?
Answer: 101%

Question: What about the residual activity [8] of the same compound?
Answer: 100%

Question: What about the residual activity [9] of the same compound?
Answer: 57%

Question: And the residual activity [10]?
Answer: 23%

Question: What does the source list for `Nc1nc(Nc2ccc(S(N)(=O)=O)cc2)nn1C(=S)Nc1c(F)cccc1F`?
Answer: residual activity [1]: 4%; residual activity [2]: 3%; residual activity [3]: 0%; residual activity [4]: -1%; residual activity [5]: 0%; residual activity [6]: -1%; residual activity [7]: -2%; residual activity [8]: -2%; residual activity [9]: 88%; residual activity [10]: 53%

Question: Which results are given for `COc1cccc(-c2cc(=O)c3ccccc3o2)c1N`?
Answer: residual activity [1]: 91%; residual activity [2]: 81%; residual activity [3]: 118%; residual activity [4]: 106%; residual activity [5]: 102%; residual activity [6]: 101%; residual activity [7]: 92%; residual activity [8]: 133%; residual activity [9]: 86%; residual activity [10]: 94%

Question: What does the source list for `COc1cc2ncnc(N3CCN(C(=O)Nc4ccc(Oc5ccccc5)cc4)CC3)c2cc1OC`?
Answer: residual activity [1]: 93%; residual activity [2]: 118%; residual activity [3]: 56%; residual activity [4]: 65%; residual activity [5]: 90%; residual activity [6]: 71%; residual activity [7]: 106%; residual activity [8]: 111%; residual activity [9]: 78%; residual activity [10]: 79%

Question: How did the residual activity [1] turn out when `CC(C)n1cnc2c(NCc3ccccc3)nc(NCCCO)nc21` was run?
Answer: 102%

Question: And the residual activity [2]?
Answer: 82%

Question: And the residual activity [3]?
Answer: 101%

Question: And the residual activity [4]?
Answer: 87%

Question: What about the residual activity [5] of the same compound?
Answer: 101%

Question: What about the residual activity [6] of the same compound?
Answer: 72%

Question: What about the residual activity [7] of the same compound?
Answer: 81%

Question: And the residual activity [8]?
Answer: 91%

Question: And the residual activity [9]?
Answer: 87%

Question: And the residual activity [10]?
Answer: 82%

Question: `COc1cc2ncnc(Nc3ccc(Oc4ccccc4)cc3)c2cc1OC` was tested. Which residual activity [1] did it give?
Answer: 122%

Question: What about the residual activity [2] of the same compound?
Answer: 78%

Question: And the residual activity [3]?
Answer: 104%

Question: And the residual activity [4]?
Answer: 126%

Question: What about the residual activity [5] of the same compound?
Answer: 100%

Question: What about the residual activity [6] of the same compound?
Answer: 73%

Question: And the residual activity [7]?
Answer: 102%

Question: And the residual activity [8]?
Answer: 130%

Question: What about the residual activity [9] of the same compound?
Answer: 75%

Question: And the residual activity [10]?
Answer: 80%

Question: Which results are given for `NC(=O)c1ccc2[nH]c(-c3ccc(Oc4ccc(Cl)cc4)cc3)nc2c1`?
Answer: residual activity [1]: 91%; residual activity [2]: 67%; residual activity [3]: 30%; residual activity [4]: 11%; residual activity [5]: 18%; residual activity [6]: 5%; residual activity [7]: 27%; residual activity [8]: 29%; residual activity [9]: 90%; residual activity [10]: 84%

Question: Which results are given for `CCC(=O)Nc1ccc2ncnc(Nc3cccc(Br)c3)c2c1`?
Answer: residual activity [1]: 119%; residual activity [2]: 84%; residual activity [3]: 120%; residual activity [4]: 91%; residual activity [5]: 99%; residual activity [6]: 71%; residual activity [7]: 124%; residual activity [8]: 82%; residual activity [9]: 78%; residual activity [10]: 50%

Question: For `CN(C)c1ccc(/C=C2\C(=O)Nc3ccccc32)cc1`, which residual activity [1] is on record?
Answer: 66%

Question: What about the residual activity [2] of the same compound?
Answer: 34%

Question: What about the residual activity [3] of the same compound?
Answer: 47%

Question: And the residual activity [4]?
Answer: 16%

Question: And the residual activity [5]?
Answer: 74%

Question: And the residual activity [6]?
Answer: 25%

Question: What about the residual activity [7] of the same compound?
Answer: 91%

Question: What about the residual activity [8] of the same compound?
Answer: 40%

Question: What about the residual activity [9] of the same compound?
Answer: 102%

Question: And the residual activity [10]?
Answer: 106%
